Where a structure was tested more than once in an assay, its records may differ in their call. Active and inactive are the calls of the source. Rule for the calls: active = hit-call score of the fitted dose curve at least 0.9, where 1 is the maximum; inactive = score below 0.9.
What follows are molecules tested against Bile acid receptor (Homo sapiens) (UniProt Q96RI1) (assay: ATG_IR1_CIS: Attagene CIS-FACTORIAL HepG2 Assay for human Nuclear Receptor Subfamily 1 Group H Member 4 (NR1H4), IR1 submotif (AID 2282946)). Details: IR1 reporter transcription, actives raise or lower the signal.
Chain of Bile acid receptor (Homo sapiens) (Q96RI1 whole entry, looked up): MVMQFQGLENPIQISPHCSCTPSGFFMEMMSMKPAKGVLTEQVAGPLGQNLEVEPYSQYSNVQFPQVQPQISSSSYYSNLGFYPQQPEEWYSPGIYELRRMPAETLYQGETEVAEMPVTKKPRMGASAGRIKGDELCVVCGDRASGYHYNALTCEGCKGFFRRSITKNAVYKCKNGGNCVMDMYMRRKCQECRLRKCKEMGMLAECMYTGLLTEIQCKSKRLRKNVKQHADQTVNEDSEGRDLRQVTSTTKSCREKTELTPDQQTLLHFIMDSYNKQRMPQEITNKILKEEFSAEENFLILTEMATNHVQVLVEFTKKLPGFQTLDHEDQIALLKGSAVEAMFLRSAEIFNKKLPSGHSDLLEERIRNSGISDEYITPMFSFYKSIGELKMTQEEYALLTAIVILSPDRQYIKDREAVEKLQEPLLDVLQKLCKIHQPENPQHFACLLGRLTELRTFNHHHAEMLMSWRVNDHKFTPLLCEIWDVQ
Procedure: ATG_CIS is a cell-based, multiplexed-readout assay that uses HepG2, a human liver cell line, with measurements taken at 24 hours after chemical dosing in a 24-well plate.ATG_IR1_CIS is one of 52 assay component(s) measured or calculated from the ATG_CIS assay. It is designed to make measurements of mRNA induction, a form of inducible reporter, as detected with fluorescence intensity signals by Reverse transcription polymerase chain reaction (RT-PCR) and Capillary electrophoresis technology.Data from the assay component ATG_IR1_CIS was analyzed into 1 assay endpoint. This assay endpoint, ATG_IR1_CIS, was analyzed with bidirectional fitting relative to DMSO as the negative control and baseline of activity. Using a type of inducible reporter, measures of mRNA for gain or loss-of-signal activity can be used to understand the reporter gene at the transcription factor-level as they relate to the gene NR1H4. Furthermore, this assay endpoint can be referred to as a primary readout, because this assay has produced multiple assay endpoints where this one serves a reporter gene function. To generalize the intended target to other relatable targets, this assay endpoint is annotated to the nuclear receptor intended target family, where the subfamily is non-steroidal.
Human liver HepG2 cells are transiently transfected with multiple reporter transcription units (MRTUs) in 6-well plates using FuGene 6 reagent (Roche; 3 ml FuGene/1 mg DNA). The MRTU constructs are regulated by a cis-regulating element (promoter). […] A major difference between the CIS and TRANS system is that in CIS activities of endogenous TFs are measured, whereas the TRANS assay evaluates changes in activities of exogenous, chimeric NR-Gal4 proteins. […] At the end of 24 hour incubation, total RNA was isolated using TriZol reagent (Invitrogen). The isolated RNA is then reverse-transcribed using oligo(dT) primer and Mo-MLV reverse transcriptase (Invitrogen) with DNAse I (Ambion) treatment for 30 min. The one-tenth of the produced cDNA was amplified by PCR using Taq DNA polymerase (Invitrogen) and two reporter sequence-specific primers. The PCR products were fluorescently labeled by primer extension with 6-arboxyfluorescein (6-FAM) 5'-labeled reporter sequence-specific primer (2 min at 95 C, 20 s at 68 C and 10 min at 72 C) and these products were digested with 5U of HpaI (New England Biolabs) for 2h at 37 C. The fragments were purified using Qiaquick PCR columns (Qiagen), analyzed on an ABI 3130xL genetic analyzer (Applied Biosystems) with peak positions identified by using a set of X-rhodamine (ROX)-labeled MapMarker1000 molecular weight standards (BioVentures). The raw capillary electrophoresis data was processed using Attagraph software (Attagene).
With `CCC(C)OC(=O)N1CCCCC1CCO` (stereo unspecified) the outcome was “inactive”.
`CCN(Cc1c(F)cccc1Cl)c1c([N+](=O)[O-])cc(C(F)(F)F)cc1[N+](=O)[O-]` was tested, and the outcome was “inactive”.
`CCOC(=O)c1ccc(O)cc1` was tested, and the outcome was “inactive”.
In the case of `COC(=O)c1cccc(C)c1S(=O)(=O)NC(=O)Nc1nc(OCC(F)(F)F)nc(N(C)C)n1`, the outcome is reported as “inactive”.
For `COC(=O)c1ccccc1S(=O)(=O)NC(=O)Nc1nc(OC(F)F)cc(OC(F)F)n1`, the outcome was “inactive”.
With `O=C(c1ccccc1)C1CCCCC1` the outcome was “inactive”.
`COC(=O)c1ccc(CNS(C)(=O)=O)cc1S(=O)(=O)NC(=O)Nc1nc(OC)cc(OC)n1` was tested, and the outcome was “inactive”.
For `O=C(Nc1ccc([N+](=O)[O-])cc1Cl)c1cc(Cl)ccc1O`, the outcome was “inactive”.
For `C[C@]12CC[C@@H]3c4ccc(O)cc4C[C@@H](CCCCCCCCCS(=O)CCCC(F)(F)C(F)(F)F)[C@H]3[C@@H]1CC[C@@H]2O` (stereo partly specified), the outcome was “inactive”.
For `Cc1nn(C)c(Oc2ccccc2)c1C=NOCc1ccc(C(=O)OC(C)(C)C)cc1`, the outcome was “inactive”.
With `CCCCOC(=O)[C@@H](C)Oc1ccc(Oc2ccc(C(F)(F)F)cn2)cc1` the outcome was “inactive”.
`CCCCOC(=O)C(C)Oc1ccc(Oc2ccc(C(F)(F)F)cn2)cc1` (stereo unspecified) was tested, and the outcome was “inactive”.
For `CC(C)CCCCCCc1ccc(O)cc1`, the outcome was “inactive” and the AC50 was 17.9 µM (active).
In the case of `CCOC(=O)C(C)Oc1ccc(Oc2nc3ccc(Cl)cc3o2)cc1` (stereo unspecified), the outcome is reported as “inactive”.
For `CCOC(=O)NCCOc1ccc(Oc2ccccc2)cc1`, the AC50 was 88.9 µM (active).
For `CC(C)(C)[C@@H](O)[C@@H](Cc1ccc(Cl)cc1)n1cncn1`, the AC50 was 41.3 µM (active).
For `CCCCOCCOCCOCc1cc2c(cc1CCC)OCO2`, the outcome was “inactive”.
For `O=C(O)C1(C(=O)Nc2ccc(Cl)cc2Cl)CC1`, the outcome was “inactive”.
`O=C(c1ccc(O)cc1O)c1ccc(O)cc1O` was tested, and the outcome was “inactive”.
For `CCOC(=O)[C@H](C)Oc1ccc(Oc2nc3ccc(Cl)cc3o2)cc1`, the outcome was “inactive”.
For `C#CCOC(=O)[C@@H](C)Oc1ccc(Oc2ncc(Cl)cc2F)cc1`, the outcome was “inactive”.
With `CCCOC(=O)c1ccc(C(=O)OCCC)nc1` the outcome was “inactive”.
For `COc1nc(C)nc(NC(=O)NS(=O)(=O)c2ccccc2OCCCl)n1`, the outcome was “inactive” and the AC50 was 8.66 µM (active).
For `c1ccc2[nH]c(-c3cscn3)nc2c1`, the outcome was “inactive”.
With `CCCN(CCC)c1c([N+](=O)[O-])cc(C(F)(F)F)c(N)c1[N+](=O)[O-]` the outcome was “inactive”.
`Oc1ccc(C(c2ccc(O)cc2)C(Cl)(Cl)Cl)cc1` was tested, and the outcome was “inactive”.
`C[C@]12C[C@H](O)[C@H]3[C@@H](CCC4=CC(=O)CC[C@@]43C)[C@@H]1CC[C@@H]2C(=O)CO` was tested, and the outcome was “inactive”.
`CCC(O)=C1C(=O)CC(C(=O)O)CC1=O` (stereo unspecified) was tested, and the outcome was “inactive”.
For `N#CSCSc1nc2ccccc2s1`, the outcome was “inactive”.
In the case of `COC(=O)c1c(Cl)nn(C)c1S(=O)(=O)NC(=O)Nc1nc(OC)cc(OC)n1`, the outcome is reported as “inactive”.
`COC(=O)CSc1cc(N=c2sc(=O)n3n2CCCC3)c(F)cc1Cl` was tested, and the outcome was “inactive”.
`OB(O)O` was tested, and the outcome was “inactive”.
`CCN(CC)C(=O)c1cccc(C)c1` was tested, and the outcome was “inactive”.
`CCOC(=O)C(C)Oc1ccc(Oc2cnc3cc(Cl)ccc3n2)cc1` (stereo unspecified) was tested, and the outcome was “inactive”.
